We go through eleven compounds from PubChem BioAssay (Tox21).

A number with no mark means an inactive call. Records with an inconclusive call do not appear. Calls of active or inactive are those of the source. Unless noted, calls follow the shape of the dose curve; as a rule, active = well fitted curve in the direction sought with a large enough effect in the repeat runs; inconclusive = weak or mixed curves; inactive = no such curve, though single readings can be large; an effect the other way counts as inactive or inconclusive.

Assay [1] is described as follows: Caspase-3/7 induction in HepG2 cells by small molecules, qHTS assay (AID 1346978). Also: nearly all actives have a fitted effect of over 15% in size. An outline of the steps: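 Wild-type HepG2 cells (2,000/well) were settled 5 h at 37 C, 5% CO2, then exposed to compounds in DMSO for 17 h. Caspase-3/7 activity was read by luminescence 30 min after adding Caspase-Glo 3/7 reagent at room temperature.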
For orientation: In qHTS, concentration-response curves come from the screen itself.

The nature of assay [2]: Caspase-3/7 induction in CHO-K1 cells by small molecules, qHTS assay (AID 1346980). Also: nearly all actives have a fitted effect of over 15% in size. The gist of the method: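 Wild-type cells were seeded at 1,500 per well and settled 5 hr at 37 C, 5% CO2, then exposed to DMSO-dissolved compounds for 17 hr. Caspase-Glo 3/7 reagent was added, and luminescence was read after 30min at room temperature.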
The target in assay [3] is Nuclear receptor subfamily 1 group I member 2 (Homo sapiens) (UniProt O75469). Nature of the assay: Human pregnane X receptor (PXR) small molecule agonists, qHTS assay (AID 1346982). Also: nearly all actives have a fitted effect of over 35% in size. Also: potency is read from the fitted curve at half-maximal effect. The gist of the method: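 Reporter HepG2 cells expressing PXR-Luc are cultured in charcoal-stripped FBS (5%), treated with compounds for 24 hr at 37 C, and assayed by ONE-Glo luminescence after 30 min at room temperature.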

The target in assay [4] is Acetylcholinesterase (Homo sapiens) (UniProt P22303). Nature of the assay: Acetylcholinesterase (AChE) small molecule antagonists: enzyme-based qHTS assay (AID 1347397; calls by dose curve; also: nearly all actives have a fitted effect of over 55% in size). Conditions: Potency: AChE enzyme activity inhibition. An outline of the steps:
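Compound or DMSO vehicle was pin-transferred onto recombinant human AChE (50 mU/mL as dispensed) and left 30 min at room temperature. Acetylthiocholine with DTNB then started the reaction, read colorimetrically 10 min later.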

Assay [5] has the same target. The assay is described as follows: Acetylcholinesterase (AChE) small molecule antagonists: fluorescence cell-based qHTS assay (AID 1347398; calls by dose curve; also: nearly all actives have a fitted effect of over 50% in size; also: potency is read from the fitted curve at half-maximal effect). Conditions: Potency: AChE activity. The gist of the method: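 Using neuroblastoma SH-SY5Y cells as the enzyme source, test chemicals are preincubated 30 min at 37 C; AChE-driven acetylthiocholine cleavage is then quantified by thiocholine-dependent Thiolite Green fluorescence after 40 min at room temperature.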

Assay [6] has the same target. The assay is described as follows: Acetylcholinesterase (AChE) small molecule antagonists: enzyme-based qHTS assay with human liver microsomes (AID 1347399; calls by dose curve; also: nearly all actives have a fitted effect of over 60% in size). Conditions: Potency: qHTS inhibition. An outline of the steps:
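Recombinant human AChE (50 mU/mL in the enzyme mix) and human liver microsomes (0.25 mg/mL final) were preincubated with compound and NADPH (0.25 mg/mL final) for 30 min at 37 C. Acetylthiocholine/DTNB was then added; thiocholine was read colorimetrically after 10 min at room temperature.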

Assay [7] addresses Cytochrome P450 2D6 (Homo sapiens) (UniProt P10635). The assay is described as follows: Cytochrome P450 Family 2 Subfamily D Member 6 (CYP2D6) small molecule antagonists: luciferase reporter qHTS assay (AID 1671196). Also: nearly all actives have a fitted effect of over 50% in size. Also: potency is read from the fitted curve at half-maximal effect. The gist of the method:
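Test chemicals meet CYP2D6 plus proluciferin substrate (10 min, RT); NADPH regenerating solution then drives turnover for 1 h. Detection reagent halts the reaction; luminescence measured after 20 min.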

Assay [8] has as its target Cytochrome P450 2C19 (Homo sapiens) (UniProt P33261). Nature of the assay: Cytochrome P450 Family 2 Subfamily C Member 19 (CYP2C19) small molecule antagonists: luciferase reporter qHTS assay (AID 1671197). Also: nearly all actives have a fitted effect of over 65% in size. Also: potency is read from the fitted curve at half-maximal effect. An outline of the steps:
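P450-Glo CYP2C19 system: enzyme-substrate mix with compound 10 min at room temperature, then NADPH regeneration solution, 1 h at 37C. Proluciferin-to-luciferin conversion detected by luminescence after 20 min with detection reagent; ketoconazole as positive control.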
In general terms: Reporter assays use an easily measured gene product as a stand-in for the process of interest.

The target of assay [9] is Cytochrome P450 2C9 (Homo sapiens) (UniProt P11712). The assay is described as follows: Cytochrome P450 Family 2 Subfamily C Member 9 (CYP2C9) small molecule antagonists: luciferase reporter qHTS assay (AID 1671198). Also: nearly all actives have a fitted effect of over 50% in size. Also: potency is read from the fitted curve at half-maximal effect. An outline of the steps: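 CYP2C9 activity was measured with a P450-Glo proluciferin substrate. Enzyme–substrate mix was held with compound for 10 min at room temperature, then NADPH regeneration solution was added for 1 h at 37C. Luciferin product was read as luminescence.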

Assay [10] addresses Cytochrome P450 1A2 (Homo sapiens) (UniProt P05177). The assay is described as follows: Cytochrome P450 Family 1 Subfamily A Member 2 (CYP1A2) small molecule antagonists: luciferase reporter qHTS assay (AID 1671199). Also: nearly all actives have a fitted effect of over 50% in size. Also: potency is read from the fitted curve at half-maximal effect. The gist of the method:
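Steps: enzyme-substrate mix dispensed; test compounds and furafylline control pinned in; 10 min room temperature; NADPH regeneration solution added, 1 h; reaction stopped with luciferin detection reagent; luminescence read after 20 min.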

Assay [11] deals with Voltage-gated inwardly rectifying potassium channel KCNH2 (Homo sapiens) (UniProt Q12809). The assay is described as follows: Human Ether-a-go-go-Related Gene (hERG) channel small molecule antagonists: fluorescence cell-based qHTS assay (AID 1671200). The gist of the method: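 Kinetic two-minute fluorescence traces, sampled at 1 s, were collected following thallium stimulus of U2OS cells (1000 per well) that had been cultured overnight at 37 C and loaded with FluxOR II.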
On the technique in general: Block of hERG is tested as a sign of cardiac risk.

In assay [12] the target is Cytochrome P450 3A4 (Homo sapiens) (UniProt P08684). Nature of the assay: Cytochrome P450 Family 3 Subfamily A Member 4 (CYP3A4) small molecule antagonists: luciferase reporter qHTS assay (AID 1671201). Also: nearly all actives have a fitted effect of over 50% in size. Also: potency is read from the fitted curve at half-maximal effect. An outline of the steps: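 Proluciferin-to-luciferin conversion by CYP3A4, NADPH-regenerated, 1 h RT; luminescence read as RLU. Ketoconazole as control.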
For assay [13], the target named is Acetylcholinesterase (Homo sapiens) (UniProt P22303). The assay is described as follows: Acetylcholinesterase (AChE) small molecule antagonists: colormetric cell-based qHTS assay (AID 1347395; calls by dose curve; also: nearly all actives have a fitted effect of over 30% in size). The gist of the method: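 AChE inhibition read colorimetrically via DTNB–thiocholine in SH-SY5Y cells. Compound 30 min, substrate 90 min, both 37 C.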
Assay [14] in a line: Caspase-3/7 induction in HepG2 cells by small molecules, qHTS cell viability counter screen (AID 1346981). Also: series mostly up to about 92 µM; nearly all actives have a fitted effect of over 30% in size. An outline of the steps:
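In this quantitative HTS counter screen, compounds delivered in DMSO were left on unmodified HepG2 cells for 16 hr at 37 C. Viability was then determined fluorometrically with CellTiter-Fluor, in parallel with caspase-3/7 induction in the same wells.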

Assay [15] concerns the target Nuclear receptor subfamily 1 group I member 2 (Rattus norvegicus) (UniProt Q9R1A7). The assay is described as follows: Rat pregnane X receptor (rPXR) activation by small molecules, qHTS assay (AID 1346983). Also: potency is read from the fitted curve at half-maximal effect; nearly all actives have a fitted effect of over 20% in size. Conditions: rPXR luciferase reporter cells, One-Glo luminescence, 24 h; max activation: stronger effect = higher value. An outline of the steps:
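Cell-based rPXR luciferase reporter assay, 2,000 cells per well, rested 5hr at 37 C before compound addition in DMSO, then 24 hr at 37 C. One-Glo reagent was added and luminescence read after 30 min at room temperature.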

Assay [16] concerns the target Nuclear receptor subfamily 1 group I member 2 (Homo sapiens) (UniProt O75469). The assay is described as follows: Human pregnane X receptor (PXR) activation by small molecules, qHTS assay (AID 1346985). Also: potency is read from the fitted curve at half-maximal effect; nearly all actives have a fitted effect of over 40% in size. An outline of the steps:
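DPX-2 cells (HepG2 co-transfected with a PXR response element and a CYP3A4-promoter luciferase construct) were seeded at 2,000 per well, rested 5 hr at 37C, then exposed to DMSO-dissolved compounds for 24 hr. Activation was read as luciferase luminescence.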

Assay [17] shares this target. The assay is described as follows: CYP3A4 induction through human pregnane X receptor (PXR) by small molecules, qHTS assay (AID 1346984). Also: nearly all actives have a fitted effect of over 40% in size. The gist of the method: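 Induction measured in HepG2-based DPX-2 cells co-expressing human PXR and a CYP3A4 promoter-driven luciferase. After a 24-hour compound exposure, cells received CYP3A4 luciferin substrate at 3uM final for 3 hours, and light output was then recorded.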

Chain of Cytochrome P450 1A2 (Homo sapiens) (P05177 whole entry, looked up): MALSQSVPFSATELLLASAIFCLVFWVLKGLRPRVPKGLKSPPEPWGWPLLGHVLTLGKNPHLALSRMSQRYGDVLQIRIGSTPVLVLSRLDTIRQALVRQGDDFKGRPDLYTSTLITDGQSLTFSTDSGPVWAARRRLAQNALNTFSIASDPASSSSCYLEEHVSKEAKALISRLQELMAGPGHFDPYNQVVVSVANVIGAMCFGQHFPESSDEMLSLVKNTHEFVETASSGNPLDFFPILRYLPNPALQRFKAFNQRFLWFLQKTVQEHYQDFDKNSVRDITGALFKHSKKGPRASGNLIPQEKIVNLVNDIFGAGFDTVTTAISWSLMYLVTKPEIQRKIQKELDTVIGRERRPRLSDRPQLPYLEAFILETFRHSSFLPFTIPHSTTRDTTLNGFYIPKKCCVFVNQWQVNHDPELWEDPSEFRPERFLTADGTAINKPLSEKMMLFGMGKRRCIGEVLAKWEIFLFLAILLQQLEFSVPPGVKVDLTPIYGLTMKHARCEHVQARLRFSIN
Chain of Acetylcholinesterase (Homo sapiens) (P22303 whole entry, looked up): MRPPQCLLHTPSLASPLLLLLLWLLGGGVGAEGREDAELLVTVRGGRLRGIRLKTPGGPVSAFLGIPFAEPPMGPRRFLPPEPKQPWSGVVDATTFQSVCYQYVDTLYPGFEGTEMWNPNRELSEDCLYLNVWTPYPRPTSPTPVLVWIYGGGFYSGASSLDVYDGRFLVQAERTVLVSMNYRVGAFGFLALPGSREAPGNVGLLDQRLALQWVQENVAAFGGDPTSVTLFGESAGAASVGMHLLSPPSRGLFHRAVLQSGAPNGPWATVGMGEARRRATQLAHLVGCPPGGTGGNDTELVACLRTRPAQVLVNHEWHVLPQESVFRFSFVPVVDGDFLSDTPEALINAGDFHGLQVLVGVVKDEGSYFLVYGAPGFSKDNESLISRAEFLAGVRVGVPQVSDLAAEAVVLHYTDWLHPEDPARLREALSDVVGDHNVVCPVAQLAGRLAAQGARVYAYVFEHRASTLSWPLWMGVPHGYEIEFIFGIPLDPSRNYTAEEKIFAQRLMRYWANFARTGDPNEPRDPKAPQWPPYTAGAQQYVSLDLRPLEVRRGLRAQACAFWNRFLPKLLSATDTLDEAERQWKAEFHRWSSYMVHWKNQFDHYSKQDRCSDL
Chain of Cytochrome P450 2C19 (Homo sapiens) (P33261 whole entry, looked up): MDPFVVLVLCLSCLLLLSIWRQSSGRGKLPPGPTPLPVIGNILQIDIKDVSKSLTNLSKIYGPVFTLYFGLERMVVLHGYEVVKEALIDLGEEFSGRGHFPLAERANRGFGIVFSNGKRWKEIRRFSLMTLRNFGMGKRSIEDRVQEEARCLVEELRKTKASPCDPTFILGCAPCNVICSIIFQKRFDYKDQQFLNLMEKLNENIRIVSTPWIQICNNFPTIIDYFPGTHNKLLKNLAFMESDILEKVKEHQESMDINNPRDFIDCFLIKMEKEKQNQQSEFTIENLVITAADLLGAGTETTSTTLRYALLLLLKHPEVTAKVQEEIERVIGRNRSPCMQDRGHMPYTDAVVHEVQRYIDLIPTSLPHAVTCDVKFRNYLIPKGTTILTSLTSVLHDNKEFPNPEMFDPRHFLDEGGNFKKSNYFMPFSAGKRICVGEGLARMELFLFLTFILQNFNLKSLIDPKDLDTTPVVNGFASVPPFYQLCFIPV
Chain of Cytochrome P450 3A4 (Homo sapiens) (P08684 whole entry, looked up): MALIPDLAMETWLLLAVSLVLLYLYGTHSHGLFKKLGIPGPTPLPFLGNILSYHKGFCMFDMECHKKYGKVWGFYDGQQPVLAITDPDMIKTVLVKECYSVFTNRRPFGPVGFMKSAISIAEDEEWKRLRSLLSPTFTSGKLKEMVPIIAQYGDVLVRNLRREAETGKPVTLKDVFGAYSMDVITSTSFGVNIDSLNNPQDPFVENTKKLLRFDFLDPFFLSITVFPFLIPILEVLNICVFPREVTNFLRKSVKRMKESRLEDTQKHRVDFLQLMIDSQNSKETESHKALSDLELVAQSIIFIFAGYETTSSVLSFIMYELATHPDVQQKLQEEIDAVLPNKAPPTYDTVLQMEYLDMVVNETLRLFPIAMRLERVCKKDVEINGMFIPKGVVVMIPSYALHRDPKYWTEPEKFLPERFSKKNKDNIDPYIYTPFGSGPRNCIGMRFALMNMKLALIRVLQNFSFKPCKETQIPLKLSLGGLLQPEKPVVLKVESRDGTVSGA
Chain of Voltage-gated inwardly rectifying potassium channel KCNH2 (Homo sapiens) (Q12809 whole entry, looked up): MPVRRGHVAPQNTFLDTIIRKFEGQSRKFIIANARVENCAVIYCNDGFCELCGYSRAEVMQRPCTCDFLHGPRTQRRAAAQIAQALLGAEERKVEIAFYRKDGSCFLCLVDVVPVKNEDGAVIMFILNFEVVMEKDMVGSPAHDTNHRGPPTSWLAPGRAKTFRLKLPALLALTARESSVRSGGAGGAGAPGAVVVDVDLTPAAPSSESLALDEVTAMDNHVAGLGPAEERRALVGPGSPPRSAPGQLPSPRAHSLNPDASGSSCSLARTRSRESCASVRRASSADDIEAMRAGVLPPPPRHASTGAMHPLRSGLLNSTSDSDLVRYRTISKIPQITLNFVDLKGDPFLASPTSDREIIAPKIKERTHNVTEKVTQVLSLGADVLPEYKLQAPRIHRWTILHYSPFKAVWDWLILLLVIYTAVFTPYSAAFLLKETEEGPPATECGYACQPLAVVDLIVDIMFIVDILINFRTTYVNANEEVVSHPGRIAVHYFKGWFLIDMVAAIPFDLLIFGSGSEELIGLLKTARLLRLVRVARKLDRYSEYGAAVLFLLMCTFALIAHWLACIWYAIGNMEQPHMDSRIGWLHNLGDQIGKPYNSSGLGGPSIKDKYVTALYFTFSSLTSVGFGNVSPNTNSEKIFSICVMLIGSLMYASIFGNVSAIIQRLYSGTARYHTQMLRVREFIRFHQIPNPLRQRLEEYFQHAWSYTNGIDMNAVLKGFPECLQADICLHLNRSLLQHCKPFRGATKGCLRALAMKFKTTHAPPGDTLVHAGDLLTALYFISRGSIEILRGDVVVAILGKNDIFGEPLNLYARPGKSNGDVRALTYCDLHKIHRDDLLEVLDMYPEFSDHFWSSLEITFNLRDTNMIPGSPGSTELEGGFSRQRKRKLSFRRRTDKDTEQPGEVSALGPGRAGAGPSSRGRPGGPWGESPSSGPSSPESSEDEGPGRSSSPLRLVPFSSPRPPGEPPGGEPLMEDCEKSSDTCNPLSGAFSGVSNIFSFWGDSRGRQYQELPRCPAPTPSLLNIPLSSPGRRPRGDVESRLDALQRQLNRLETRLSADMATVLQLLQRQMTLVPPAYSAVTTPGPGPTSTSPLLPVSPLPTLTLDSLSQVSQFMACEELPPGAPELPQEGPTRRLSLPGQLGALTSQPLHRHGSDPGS
Chain of Cytochrome P450 2D6 (Homo sapiens) (P10635 whole entry, looked up): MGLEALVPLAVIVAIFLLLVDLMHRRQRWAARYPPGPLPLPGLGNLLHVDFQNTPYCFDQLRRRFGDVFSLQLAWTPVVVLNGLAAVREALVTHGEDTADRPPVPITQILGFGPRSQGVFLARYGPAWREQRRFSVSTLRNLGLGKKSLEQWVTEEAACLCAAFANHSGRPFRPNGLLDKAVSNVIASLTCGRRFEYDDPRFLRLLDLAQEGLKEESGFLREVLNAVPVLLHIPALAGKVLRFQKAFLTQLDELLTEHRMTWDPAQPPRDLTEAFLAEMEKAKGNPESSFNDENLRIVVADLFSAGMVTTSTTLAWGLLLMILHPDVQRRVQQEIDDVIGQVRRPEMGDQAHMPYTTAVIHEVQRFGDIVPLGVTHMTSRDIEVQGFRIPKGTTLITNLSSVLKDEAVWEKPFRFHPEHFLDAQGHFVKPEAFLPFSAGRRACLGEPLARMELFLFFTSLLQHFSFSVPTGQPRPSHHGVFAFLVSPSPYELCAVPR
Chain of Cytochrome P450 2C9 (Homo sapiens) (P11712 whole entry, looked up): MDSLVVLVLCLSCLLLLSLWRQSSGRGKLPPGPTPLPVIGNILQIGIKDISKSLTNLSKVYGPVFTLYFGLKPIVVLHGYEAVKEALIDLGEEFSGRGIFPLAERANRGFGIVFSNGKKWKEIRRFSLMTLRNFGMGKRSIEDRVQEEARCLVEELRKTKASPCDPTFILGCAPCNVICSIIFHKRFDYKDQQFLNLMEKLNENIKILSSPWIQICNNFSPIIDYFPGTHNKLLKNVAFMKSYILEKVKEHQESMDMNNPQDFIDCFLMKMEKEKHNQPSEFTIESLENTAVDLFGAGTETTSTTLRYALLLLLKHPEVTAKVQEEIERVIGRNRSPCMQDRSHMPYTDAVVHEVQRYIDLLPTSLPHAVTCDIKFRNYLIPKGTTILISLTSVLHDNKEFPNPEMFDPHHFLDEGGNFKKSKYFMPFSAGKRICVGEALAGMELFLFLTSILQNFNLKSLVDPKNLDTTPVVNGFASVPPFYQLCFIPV
Chain of Nuclear receptor subfamily 1 group I member 2 (Homo sapiens) (O75469 whole entry, looked up): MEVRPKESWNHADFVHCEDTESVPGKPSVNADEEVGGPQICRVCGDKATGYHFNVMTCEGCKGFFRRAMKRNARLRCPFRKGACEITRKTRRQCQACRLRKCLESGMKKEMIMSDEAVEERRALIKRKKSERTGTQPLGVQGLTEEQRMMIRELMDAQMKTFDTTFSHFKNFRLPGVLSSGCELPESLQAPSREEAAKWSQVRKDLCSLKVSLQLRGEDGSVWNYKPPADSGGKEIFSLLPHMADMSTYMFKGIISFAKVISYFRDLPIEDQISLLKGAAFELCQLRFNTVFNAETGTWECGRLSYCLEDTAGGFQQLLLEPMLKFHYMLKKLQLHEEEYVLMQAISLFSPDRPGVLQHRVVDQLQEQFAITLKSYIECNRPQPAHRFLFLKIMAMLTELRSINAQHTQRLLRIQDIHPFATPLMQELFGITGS

As for `CC(c1ccc(O)cc1)(c1ccc(O)cc1)c1ccc(O)cc1`, the Potency result in [1], in assay [2], in assay [4], in assay [5], in [6] and in assay [10] was “inactive” each time. In addition, in assay [11], the Potency result was “inactive”. Further, the Potency in assay [3] is 68.6 µM (active); in [7] it was 71 µM (active); in [8] it was 28.3 µM (active); in assay [9] it was 10 µM (active); in assay [12], 31.7 µM (active).
For `S=C=NCc1ccccc1`, the Potency entry in assay [1], in assay [2], in [13], in assay [4], in assay [5] and in assay [6] was “inactive” in each case. Further, the Potency entry in [11] was “inactive”. In addition, the Potency in assay [3] was 61.8 µM (active); in [7] it was 28.6 µM (active); in [8], 5.08 µM (active); in assay [9] it was 36 µM (active); in assay [10], 28.6 µM (active); in assay [12], 20.2 µM (active).
For `O=S(=O)(O)C(F)(F)C(F)(F)C(F)(F)C(F)(F)F`, the Potency entry in assay [1], in [2], in assay [3], in assay [13], in assay [4] and in assay [5] was “inactive” each time. Moreover, the Potency entry in [6] and in assay [11] was “inactive” each time. The Potency was 59.8 µM (active) in assay [7], 33.6 µM (active) in [8] and 17.9 µM (active) in assay [9].
In the case of `CCCCCCCCCCOC(=O)c1ccccc1C(=O)OCCCCCCCCCC`, the Potency result in assay [1], in assay [2], in [3], in assay [13], in [4] and in [5] was “inactive” throughout. Besides, the Potency result in assay [6], in assay [7], in assay [8], in [9], in assay [10] and in assay [11] was “inactive” each time. For the same compound, the Potency result in assay [12] is “inactive”.
With `COP(=S)(OC)Oc1cc(Cl)c(I)cc1Cl`, the Potency result in assay [1], in assay [2], in assay [3], in assay [13], in [4] and in assay [6] was “inactive” throughout. In addition, the Potency entry in assay [7] was “inactive”. Also, the Potency in [8] was 2.24 µM (active); in assay [9] it was 3.99 µM (active); in assay [10], 12.6 µM (active); in assay [12] it was 20 µM (active).
`CCCN(CCC)c1c([N+](=O)[O-])cc(S(C)(=O)=O)cc1[N+](=O)[O-]`: the Potency result in [1], in assay [2], in [4], in assay [5], in [6] and in [10] was “inactive” each time. For the same compound, the Potency entry in assay [11] was “inactive”. The Potency in assay [3] is 2.43 µM (active); in [9], 28.3 µM (active); in assay [12], 20 µM (active).
Consider `NCCCNCCCN`, for which the Potency result in assay [1], in assay [2], in assay [14] and in [11] was “inactive” in each case.
With `O=C1CN=C(c2ccccc2)c2cc(Cl)ccc2N1CC1CC1`, the Potency result in assay [1], in assay [2] and in [6] was “inactive” each time. Also, the Potency was 25.5 µM (active) in [3]; 11.2 µM (active) in [15]; 2 µM (active) in assay [16]; 29.7 µM (active) in [5]; 6.64 µM (active) in assay [8]; 26.4 µM (active) in assay [9].
In the case of `CCOP(=O)(OCC)O/C(=C/Cl)c1ccc(Cl)cc1Cl`, the Potency result in assay [1], in [2], in [17], in [11] and in assay [12] was “inactive” each time. Further, the Potency in assay [3] is 4.86 µM (active); in assay [15] it was 14.1 µM (active); in [16], 3.98 µM (active); in assay [7], 39.9 µM (active); in assay [8], 1.12 µM (active); in [9] it was 28.3 µM (active). Moreover, in assay [10], the Potency is 6.33 µM (active).
Turning to `N#Cc1cc(I)c(O)c(I)c1`, the Potency result in assay [1], in assay [2], in assay [13], in [4], in assay [5] and in [6] was “inactive” each time. Moreover, the Potency entry in assay [7], in assay [11] and in [12] was “inactive” each time. Besides, the values for the Potency in assay [3] and in assay [9] were 54.5 µM (active) and 22.4 µM (active), respectively.
Take `O=S1OC[C@@H]2[C@H](CO1)[C@]1(Cl)C(Cl)=C(Cl)[C@@]2(Cl)C1(Cl)Cl` (some centres not stated): the Potency result in assay [1] and in assay [12] was “inactive” each time. Moreover, the Potency in assay [3] was 30.6 µM (active); in assay [8], 7.96 µM (active); in [9], 39.9 µM (active); in assay [10], 35.6 µM (active).
